Screens (PubChem BioAssay)
The list is not random: actives were taken first. Their share in the collection is about 6.1%.
D1 PAM = potentiators of human D1 dopamine receptor. P21728. AID 504651. potentiation, % at 10 µM. actives 0.036% (n = 360,000). HEK293 TREx D1 cells, calcium flux, dopamine EC20 potentiation; in the data active means potentiation above about 30%; further: 0% is about no effect
D1 antagonist = human D1 dopamine receptor antagonism; P21728; HEK293 TREx D1 cells, calcium flux, dopamine EC80; active compounds read low; activity change, negative = inhibition, % at 10 µM; actives 3.2% (n = 360,000); AID 504652; in the data active means activity change below about -30%; further: on the % scale 0 is the no-effect control and ±100 the full control effect
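Kinetic fluorescence of a calcium dye serves as the read-out. D1-expressing Hek293 Trex cells, induced overnight at 30 C, are exposed to compound for 180 s before an EC80 dopamine addition, then read 180 s further.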
D3 ag = agonists of human D3 dopamine receptor; P35462; D3R DiscoveRx beta-arrestin cells, luminescence, 90 min; max activation, %; actives 0.58% (n = 410,000); in the data active means max activation above about 30%; further: 0% is about no effect
Target sequence (P35462 whole entry, looked up): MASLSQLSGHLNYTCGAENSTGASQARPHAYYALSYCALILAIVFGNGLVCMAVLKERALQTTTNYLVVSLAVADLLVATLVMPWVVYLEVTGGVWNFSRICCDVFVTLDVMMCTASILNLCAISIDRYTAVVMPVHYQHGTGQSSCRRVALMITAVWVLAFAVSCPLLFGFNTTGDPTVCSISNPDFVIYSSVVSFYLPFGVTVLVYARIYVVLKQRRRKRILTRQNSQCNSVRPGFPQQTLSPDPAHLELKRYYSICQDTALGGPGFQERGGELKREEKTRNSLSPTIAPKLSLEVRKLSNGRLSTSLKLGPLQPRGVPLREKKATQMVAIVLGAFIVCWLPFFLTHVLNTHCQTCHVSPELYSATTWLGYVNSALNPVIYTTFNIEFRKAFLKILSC
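Cells at 1500/well, incubated overnight, then treated with pinned compounds (dopamine as control) for 90 min at 37 degrees C. DiscoveRx reagent added for 30 - 60 minutes at room temperature; luminescence read.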
D3 antag = blocks the human D3 dopamine receptor | actives 2.5% (n = 360,000) | P35462 | D3R cells, DiscoveRx beta-arrestin luminescence, antagonist mode; active compounds read low | max response, negative = inhibition, %; in the data active means max response below about -50%; further: on the % scale 0 is the no-effect control and ±100 the full control effect
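Cells expressing the human receptor were seeded at 1500 cells/well, incubated overnight at 37 degrees C in 5% CO2, then exposed to library compounds with dopamine controls for 90 minutes at 37 degrees C before luminescent detection.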
D1 agonist = human D1 receptor agonism. P21728. HEK293 T-REx D1 cells, calcium flux, agonist mode. activation, % at 2 µM. actives 1% (n = 360,000). AID 504660; in the data active means activation above about 30%; further: 0% is about no effect
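Tetracycline-induced HEK293 TREx D1 cells, force-coupled to calcium signalling, were dye-loaded with a no-wash calcium kit. Compound was pin-added after a 10 s baseline. Fluorescence was read kinetically at 1 cycle/s for 180 s, with calcium rises flagged as agonism.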
Starred values were filed as active, the others as inactive; x = not tested or not shown.

SMILES | D1 PAM | D1 antagonist | D3 ag | D3 antag | D1 agonist
C#CCOCCOCCOCCNc1nc(N2CCN(C(=O)[C@H]([C@@H](C)CC)n3cc([C@@H](N)Cc4ccc(O)cc4)nn3)CC2)nc(N2CCN(C(=O)[C@H](Cc3cc4ccccc4[nH]3)n3cc([C@@H](N)CC(C)C)nn3)CC2)n1 | -5.7 | -14.7 | -10.2 | -50.3* | -0.6
CC1(C)Nc2ccc(O)cc2-c2c1ssc2=S | -5.3 | -12.6 | 0.8 | -0.5 | -1.0
O=C(NCc1ccccc1F)C1CCCN(c2cnccn2)C1 (stereo unspecified) | 0.2 | -34.8* | 2.5 | 8.7 | 2.5
Cc1ccc(CCNC(=O)CCCn2nc(C)c3c(C)n(-c4ccccc4)nc3c2=O)cc1 | -1.9 | 4.1 | -3.7 | x | 2.5
CCN(CC(=O)Nc1ccc([N+](=O)[O-])cc1OC)c1ccccc1 | 1.3 | -3.3 | -2.1 | -67.9* | 4.6
N#CCC(CNc1ncc(C(F)(F)F)cc1Cl)OC(=O)c1ccc(Cl)cc1Cl (stereo unspecified) | -2.5 | 9.2 | 22.7 | 20.5 | 30.8*
CC(=O)Nc1nonc1-c1nnc(SCC(=O)Nc2ccc(C)c(Cl)c2)n1-c1ccccc1 | 0.3 | 2.9 | 1.7 | x | -0.5
O=C(Nc1ccc(Oc2ccccc2)nc1)C1CCN(Cc2ccccc2)CC1 | -7.2 | -4.8 | -14.5 | -7.0 | 21.9
CC1CCCN(CCCOc2ccccc2-c2ccccc2)C1 (stereo unspecified) | -10.8 | x | -18.4 | -67.1* | 9.3
COc1ccc(Nc2cc(C(=O)NCCCN(C)C3CCCCC3)c3ccccc3n2)c(OC)c1 | -1.7 | -13.7 | -19.1 | x | 33.7*
CCS(=O)(=O)C1=NN2C(=N)/C(=C\c3ccc(OC(=O)c4ccco4)c(OC)c3)C(=O)N=C2S1 | 5.2 | -33.0* | 1.1 | 8.3 | 3.7
CSc1ccccc1NC(=O)CSc1n[nH]c(C)c1[N+](=O)[O-] | -9.6 | 3.7 | -13.7 | -13.5 | 15.2
Cc1ccc(N/C=C/c2onc(C)c2[N+](=O)[O-])cc1 | 3.1 | 3.8 | -3.5 | -7.7 | 32.6*
CCc1nnc(NC(=O)CSc2nccn2Cc2ccc(Cl)cc2)s1 | -3.5 | -16.4 | -21.6 | x | 8.5
COc1ccc(N(C(=O)c2ccccc2F)S(=O)(=O)c2ccc3c(c2)n(C)c(=O)n3C)cc1 | -1.4 | -5.4 | 8.5 | x | -0.6
COc1ccccc1CNC(=O)CCCn1nc(C)c2c(C)n(-c3ccccc3)nc2c1=O | -4.8 | -20.6 | 4.0 | 17.3 | 0.2
O=S1(=O)C=C(Sc2nc3cc(Cl)ccc3o2)c2ccccc21 | 0.9 | -2.5 | -15.7 | -77.5* | 6.7
Cc1ccc2oc(-c3ccc(C)c(NC(=O)C(C)(C)Oc4ccc(Cl)cc4)c3)nc2c1 | -3.6 | -3.0 | 13.9 | x | -1.4
CCc1nc2ccccc2n1CCCCOc1cccc(C)c1 | 1.8 | -7.0 | 5.9 | x | 11.3
CCCN(Cc1nnc(-c2ccccc2Cl)o1)C(=O)c1cc2ccccc2o1 | -4.0 | -31.2* | -2.5 | -2.5 | 11.6
O=C(O)c1ccc(Nc2ncnc3c2cnn3Cc2ccccc2)cc1 | -0.8 | -45.5* | 4.8 | 6.1 | 6.5
CCOc1cc(CNc2ccc(O)cc2)ccc1OCc1ccc(Cl)cc1 | -6.7 | -30.1* | 4.4 | x | 2.1
CC1CC(C)CN(C(=O)/C(=C\c2ccccc2)c2ccccc2)C1 (stereo unspecified) | 0.1 | 3.2 | 1.5 | 0.3 | 0.5
Cc1nc(-c2cccnc2)sc1CCNS(=O)(=O)c1ccc(F)cc1 | -4.0 | -8.8 | -14.0 | x | 2.1
COc1cccc(-n2c(SCC(=O)Nc3cccc(C)c3)nc3c([nH]c4ccccc43)c2=O)c1 | -1.9 | -24.0 | 1.4 | x | -0.3
SMILES | D1 PAM | D1 antagonist | D3 ag | D3 antag | D1 agonist
COc1ccc(OC)c(Nc2cc(C(=O)NCc3ccccc3)c3ccccc3n2)c1 | 2.2 | -79.8* | -15.6 | x | 0.0
CCOc1ccc(CONS(=O)(=O)c2ccc(NC(C)=O)cc2)cc1Cl | -8.8 | -24.7 | -5.7 | -11.3 | 68.5*
c1coc(-c2nc3cc4ccccc4cc3nc2-c2ccco2)c1 | -3.6 | 4.9 | x | x | 5.3
CCCCN(CC)S(=O)(=O)c1ccc(C(=O)Nc2nnc(-c3cccs3)o2)cc1 | -7.9 | -12.1 | 1.4 | -57.0* | 39.8*
Cc1ccccc1OCC(O)CN1CCC(C)CC1 (stereo unspecified) | -9.8 | -5.0 | -12.0 | -60.2* | 3.1
COC(=O)c1ccc(C2C=C(c3ccc(Cl)cc3)Nc3nc4ccccc4n32)cc1 (stereo unspecified) | 6.5 | -0.1 | -11.1 | x | 6.5
Cc1ccc(NC(=O)CSc2n[nH]c(C)c2[N+](=O)[O-])cc1C | -4.2 | -15.4 | -7.3 | -1.5 | 13.8
Cc1ccc(C(C)C)c(OCC(=O)Nc2ccc(S(=O)(=O)Nc3onc(C)c3C)cc2)c1 | 1.3 | 7.5 | -9.2 | x | -0.5
CCOc1ccc(NC(=O)CC2C(=O)N(c3ccc(C)cc3)C(=O)N2CCC2=CCCCC2)cc1 (stereo unspecified) | -1.6 | -8.8 | -4.9 | x | 1.3
CC(C)c1nc2ccc(C(=O)NCCCN3CCN(c4ccc(F)cc4)CC3)cc2o1 | -1.9 | -7.3 | -22.2 | x | 3.1
O=C(Nc1ccc2nc3n(c(=O)c2c1)CCCCC3)c1cc([N+](=O)[O-])ccc1F | 7.3 | -5.8 | -9.0 | -19.3 | 1.0
CCOc1ccc(-n2nnnc2SCC(=O)NNC(=O)c2ccco2)cc1 | 7.8 | -37.6* | 1.1 | 17.2 | 1.7
COc1ccc(-c2oc3ncnc(NCCCN(C)C)c3c2-c2ccc(OC)cc2)cc1 | -3.0 | -7.4 | -17.2 | -104.3* | 6.5
c1ccc(CN(CC2=NCCN2)c2ccccc2)cc1 | -1.9 | 12.9 | 0.0 | -17.7 | 1.5
O=C(NCC(c1ccco1)N1CCc2ccccc2C1)c1ccccc1 (stereo unspecified) | 1.6 | -4.0 | -34.4 | -53.2* | 3.2
Cc1cc(C)c(C#N)c(SCCS(=O)(=O)Cc2ccccc2)n1 | -2.8 | -7.6 | -10.5 | -84.4* | 9.9
COc1ccc(NS(=O)(=O)c2cc(N/C(=N\S(=O)(=O)c3ccccc3)c3ccc(F)cc3)ccc2Cl)cc1 | -0.3 | -38.4* | -4.0 | -3.0 | 7.7
O=c1c2oc3ccccc3c2n(Cc2cccc(F)c2)c(=O)n1Cc1ccco1 | 5.5 | 0.8 | -6.0 | x | 3.3
COc1ccc(/C=C/C(=O)Nc2ccc3nc4c(c(Nc5ccc(OC)c(OC)c5)c3c2)CCCC4)cc1 | 1.9 | -5.8 | -21.3 | x | -0.2
CC(C)C[C@H]1CNC(=S)N1CC1CCN(CC2CCC(C(C)(C)C)CC2)CC1 (stereo partly specified) | x | x | -43.7 | -62.7* | x
O=C(Nc1ccnn1C1CCN(C/C=C/c2ccccc2)CC1)c1ccccc1Cl | -0.1 | 9.7 | -13.4 | 2.3 | 15.6
CC(C)(C)c1ccc(C(=O)NNc2ncnc3c2cnn3-c2ccc(Cl)cc2)cc1 | 0.9 | -0.4 | -10.5 | x | 0.0
CC(C)C[C@@H](CN)NC(=O)c1nc[nH]c1C(=O)N[C@@H](Cc1ccccc1)C(=O)CNC[C@H](C)NC(=O)c1nc[nH]c1C(=O)N[C@@H](CC(C)C)C(=O)O | x | x | 7.5 | 6.6 | x
